Rab9 prom act: Rab9 promoter activation; Potency, µM (top dose mostly 9.22 µM), without a hit: top-dose activation, negative = inhibition, most hits filed as activators; AID 485297; Huh7 Rab9 promoter-luciferase reporter, luminescence, 24 h; 320,000 compounds, 2.8% hits; also: % of control where 0% means no effect; nearly all actives have a fitted effect of over 60% in size
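Steps: seed 1500 Huh7 Rab9-luc cells per well, rest 2 h at 37 °C; add compound in DMSO; incubate 24 h; add luciferase reagent, 10 min ambient; read luminescence.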
FLuc modulator: inhibits or activates purified firefly luciferase, miR-21 counter-screen | P08659 | purified FLuc, Km substrates, luminescence inhibition | Potency, µM (highest dose often 57.5 µM), for the others: at the highest dose activity change, negative = inhibition, actives largely listed as inhibitors | 360,000 compounds, 6.9% hits | AID 588342;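 also: plate controls were vehicle for no effect and reference inhibitor for full effect; nearly all actives have a fitted effect of over 55% in size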
Target sequence (P08659 whole entry, looked up): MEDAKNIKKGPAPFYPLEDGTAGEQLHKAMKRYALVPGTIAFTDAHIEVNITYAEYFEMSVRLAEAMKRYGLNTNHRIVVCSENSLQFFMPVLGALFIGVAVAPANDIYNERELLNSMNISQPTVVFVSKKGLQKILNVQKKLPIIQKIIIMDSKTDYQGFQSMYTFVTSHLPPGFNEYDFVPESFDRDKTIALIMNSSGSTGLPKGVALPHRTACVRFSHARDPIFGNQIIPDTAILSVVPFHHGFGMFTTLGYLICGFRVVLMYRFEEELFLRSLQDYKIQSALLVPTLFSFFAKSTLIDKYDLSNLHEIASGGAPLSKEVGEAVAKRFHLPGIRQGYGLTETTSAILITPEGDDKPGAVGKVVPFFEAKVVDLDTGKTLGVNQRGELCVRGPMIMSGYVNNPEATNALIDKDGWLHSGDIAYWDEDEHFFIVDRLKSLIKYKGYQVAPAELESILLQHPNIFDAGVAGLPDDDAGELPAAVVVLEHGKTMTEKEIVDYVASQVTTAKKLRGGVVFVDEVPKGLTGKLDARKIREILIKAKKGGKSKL
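Purified P. pyralis luciferase (10nM final) with 10uM D-luciferin and 10uM ATP (Km levels) in 50mM Tris acetate pH 7.5, 10mM Mg acetate, 0.01% Tween-20, 0.05% BSA; qHTS 6-point titration, ~60 µM downward; luminescence read.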
ELG1 DNA repair: inhibitors of ELG1-dependent DNA repair in HEK293T cells; HEK293T ELG1-luciferase reporter, luminescence, 16 h; DNA damage induced by 5-fluorouridine; Potency, µM (series often up to 46.1 µM), for the others: at the top dose activity change, negative = inhibition, actives largely listed as inhibitors; 330,000 compounds, 2.3% hits; also: % is scaled to controls: 0 for no effect and ±100 for the full control effect; nearly all actives have a fitted effect of over 55% in size
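Reporter activity after DNA damage by 5-fluorouridine is monitored. Compound-treated cells incubate 16 hr at 37 °C, then ONE-Glo is added for 30 min before luminescence reading.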
NPC1 promoter act: activates the NPC1 promoter; 320,000 compounds, 2.4% hits; Potency, µM (series often up to 9.22 µM), for the others: at the highest dose activation, most hits filed as activators; Huh7 NPC1 promoter luciferase reporter, 24 h; also: % of control where 0% means no effect; nearly all actives have a fitted effect of over 60% in size
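Quantitative HTS used a cell-based reporter: Huh7 cells stably bearing the NPC1 promoter upstream of luciferase were treated with compounds for 24 h, and promoter activation was read as luminescence.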
ELG1 genotox: induces genotoxicity in HEK293T cells with luciferase-tagged ELG1. 330,000 compounds, 1.3% hits. HEK293T ELG1-luciferase reporter, luminescence, 16 h. Potency, µM (series often up to 46 µM), without a hit: at the top dose activity change, positive = activation, most hits filed as activators. AID 504466; also: % of control where 0% means no effect; nearly all actives have a fitted effect of over 60% in size
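Reporter readout depends on ELG1 protein level, which increases with genetic stress. After 16 hr compound exposure at 37 °C, luciferase activity was quantified using ONE-Glo.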
SMN2 splice up: enhancers of SMN2 splice variant expression. HEK293 SMN2-luciferase splicing reporter, luminescence, 30-36 h. Potency, µM (series often up to 46.1 µM), without a hit: at the highest dose activity change, positive = activation, most hits filed as activators. 210,000 compounds, 2.8% hits. AID 1458; also: % of control where 0% means no effect; nearly all actives have a fitted effect of over 55% in size
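HEK293 cells carry an SMN2 minigene-luciferase reporter in which exon 7 inclusion puts luciferase in frame. Cells were seeded at 2000 cells/well, attached for 10-12 hours, then exposed to compounds for 30-36 hours at 37C before ONE-Glo luminescence.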
An asterisk follows results filed as active; ? = inconclusive; · = no result given; [ ] = another dose, or the depositor's remark. Hits are enriched below; roughly 9.4% of the tested compounds scored in any of these assays. Calls follow the shape of the dose curve; as a rule, active = well fitted curve in the direction sought with a large enough effect; inconclusive = small, poorly fitted or top-dose-only effect, or another doubt; inactive = no such curve, though single readings can be large; an effect the other way counts as inactive or inconclusive. Potency is read from the fitted curve at half-maximal effect.

SMILES	Rab9 prom act	FLuc modulator	ELG1 DNA repair	NPC1 promoter act	ELG1 genotox	SMN2 splice up
COC(=O)c1cc2c(ccn2-c2ccc(F)cc2)n1Cc1ccc(OC)cc1	2%	?	16%	-1%	8%	?
Cc1ccc2c(CC(=O)NCCc3ccc(S(N)(=O)=O)cc3)coc2c1	-3%	4%	-8%	-5%	-2%	·
CCOc1ccccc1-n1c(SCC(=O)Nc2ccccc2C(=O)O)nc2ccccc2c1=O	?	12µM*	?	?	-11%	·
COc1ccc(NC(=O)c2c(NC(=O)CCC(=O)O)sc3c2CCCCC3)cc1	11%	-5%	4%	-6%	-1%	·
O=C(C1=C(O)C(=O)N(CCN2CCOCC2)C1c1cccc(F)c1)c1cc2ccccc2o1 (centres undefined)	3%	-4%	23%	-6%	2%	·
Cc1ccnc(NC(=O)C2COc3ccccc3O2)c1 (centres undefined)	3.5µM*	9.5µM*	?	2.8µM*	?	?
O=C(NCc1ccc(F)cc1)c1ccccc1OCc1ccccc1	2%	1%	-16%	0%	-2%	-22%
CCOC(=O)N1CCC(NCCNC(=O)c2ccc(F)c(F)c2)CC1	-7%	-2%	10%	2%	0%	·
COc1ccc(-c2n[nH]c3c2cnc2ccc(F)cc23)cc1	·	4%	·	·	·	·
Cc1ccc(OCc2nnc(SCC(=O)c3ccccc3)n2-c2ccccc2)cc1	-1%	-6%	23µM*	1%	-10%	-32%
COc1cccc(Nc2nc(N)nc(-c3oc4ccccc4c3C)n2)c1	19%	19µM*	0%	-7%	3%	?
O=C(NCCO)c1ccc(CSc2nc3ccccc3[nH]2)cc1	21%	?	?	-1%	8%	-5%
O=C(CSc1nnc(-c2cccnc2)s1)Nc1ccnc2ccccc12	-34%	-5%	12µM*	-23%	-4%	-70%
O=C(Nc1nc(-c2cccs2)cs1)c1cccc(S(=O)(=O)N2CCCCCC2)c1	?	15µM*	?	-8%	9%	-68%
COc1ccc(C(=O)Nc2ccc3ccccc3n2)cc1OC	2.8µM*	13µM*	?	2.8µM*	?	·
CCc1ccc(C(=O)CSc2n[nH]c(C)n2)cc1	?	21µM*	2%	30%	5%	5%
Cc1ccc(-c2cc3ccccc3nc2N2CCCC2)cc1	0%	-2%	17%	-3%	-2%	-32%
Cc1ccc2c(=O)c(C(=O)NCc3cccs3)c[nH]c2c1	?	17µM*	?	17%	16%	-1%
NC(=O)/C(N=Nc1ccccc1)=N/Nc1ccccc1	-1%	-10%	22%	1%	11%	·
COc1ccc(-c2cc(O)cc(O)c2)cc1	?	6.7µM*	?	?	6.5µM*	?
COc1ccc(/C(C)=N/Nc2nncc3ccccc23)cc1	0.71µM*	1.3µM*	?	1.6µM*	?	·
Cc1cc2c(cc1S(=O)(=O)CCC(=O)N1CCN(c3ccccc3)CC1)OCC(=O)N2	·	-12%	·	·	·	·
CCCN(C(=O)c1c(C)oc2ncn(CC(C)C)c(=O)c12)c1ccccc1C	·	0%	·	·	·	·
COc1cccc(C(=O)N2CCN(c3ccccn3)CC2)c1	-2%	-1%	3%	-3%	-3%	·
COc1ccc(-c2nc(-c3cccs3)no2)cc1	0.1µM*	0.085µM*	?	0.32µM*	?	·
SMILES	Rab9 prom act	FLuc modulator	ELG1 DNA repair	NPC1 promoter act	ELG1 genotox	SMN2 splice up
COC(=O)[C@@]1(Cc2ccc(OC)cc2)[C@H]2c3cc(C(=O)N(C)C)n(Cc4ccc(C(F)(F)F)nc4)c3C[C@H]2CN1C(=O)c1ccccc1	·	·	·	·	·	-11%
CCOC(=O)c1cc(C)n(-c2ccccc2)c1C	25%	15µM*	?	0%	?	·
CC(=O)N(C)c1nnc(-c2ccccn2)s1	15%	?	?	27%	?	20µM*
O=C(Cn1nnnc1-c1ccccc1F)Nc1ccc(F)c(F)c1	·	2%	·	·	·	-2%
O=C(CSc1nnc(-c2ccccc2Cl)o1)N1CCOCC1	3.5µM*	19µM*	?	2.2µM*	?	·
CCOC(=O)c1ccc(-n2c(CCC(=O)O)ccc2-c2ccc(Br)cc2)cc1	·	?	·	·	·	-2%
O=C(O)c1cccc([N+](=O)[O-])c1	·	·	·	·	·	0%
COc1ccc(OC)c(/C=N/NC(=O)c2cc3c(OC)cccc3[nH]2)c1	3%	?	0%	8%	-4%	·
CC(C)CC(=O)n1sc(NC(=O)c2ccccc2)nc1=O	-6%	21µM*	?	-4%	-1%	-6%
COc1cc(CNC23CC4CC(CC(C4)C2)C3)ccc1OCc1ccccc1	-14%	-2%	-29%	-2%	-6%	-50%
Cn1cnnc1SCC(=O)Nc1ccc2nc(SCc3ccccc3F)sc2c1	1.6µM*	6.7µM*	?	2.8µM*	?	?
Cc1cccc(-c2nc3ccccc3n3c(-c4ccccc4)c4c(=O)n(C)c(=O)n(C)c4c23)c1	·	0%	·	·	·	-3%
COc1ccc(/C=C2\CCC(C3CCCC3)C2=O)cc1OC (centres undefined)	6%	11µM*	?	?	?	·
O=C(CCS(=O)(=O)c1ccccc1Cl)NC1CCCCCC1	·	·	?	·	16%	·
COC(=O)c1cc(NC(=O)c2ccc(-c3ccccc3)cc2)ccc1Cl	-5%	-2%	-8%	-1%	-1%	-61%
CNC(=O)/C(C#N)=C/c1ccc(-c2ccc(OC)cc2[N+](=O)[O-])o1	?	?	?	29%	13%	16µM*
CC(C)Sc1ncnc2c1oc1ccccc12	17%	24µM*	?	4%	3%	10%
COc1ccc(C(C)(C)C)cc1NC(=O)c1cccc(S(=O)(=O)N2CCN(C(C)=O)CC2)c1	-1%	2%	-1%	-4%	6%	·
CCOC(=O)c1cc(/C(C)=N/OC(=O)c2ccc(Cl)cc2)on1	1%	0%	-3%	1%	0%	·
Cc1cc(C(=O)N/N=C/C=C/c2ccc3c(c2)OCO3)n[nH]1	6%	15µM*	5%	1%	5%	-13%
COc1ccc(C(=O)N2CCN(c3ccc(C)cc3)CC2)cc1OC	0%	3%	-18%	2%	-3%	-19%
O=c1c(O)c(-c2ccccc2)oc2ccccc12	·	·	·	·	·	-36%
OCCNc1nc(-c2cccnc2)nc2ccccc12	-5%	2%	0%	0%	-11%	-16%
